Bioassay records: PubChem BioAssay, National Center for Advancing Translational Sciences (NCATS)
Rows were chosen to be rich in hits. Some 8.9% of all compounds tested hit in one or more screens of this group.
NPSR antagonist: blocks cAMP signaling of the human neuropeptide S receptor. CHO-NPSR cells, cAMP TR-FRET, antagonist mode. 220,000 compounds, 1% hits. Q6W5P4. AID 1461. Potency, µM (titrated, usually from 38.3 µM), inactives show at the top dose activity change, negative = inhibition, most hits filed as inhibitors; also: potency is read from the fitted curve at half-maximal effect; nearly all actives have a fitted effect of over 50% in size
ALOX12 inhib: blocks human 12-lipoxygenase activity | 150,000 compounds, 0.12% hits | P18054 | Potency, µM (top dose mostly 57.1 µM), without a hit: at the top dose activity change, negative = inhibition, most hits filed as inhibitors | purified 12-hLO, xylenol orange hydroperoxide absorbance | AID 1452; also: potency is read from the fitted curve at half-maximal effect; nearly all actives have a fitted effect of over 55% in size
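Xylenol orange chromogenic assay: hydroperoxide from 12hLO oxidises Fe(II), giving red-shifted Fe(III)-XO absorbance. Conditions: 150 nM enzyme, 40 uM arachidonic acid, 25 mM Hepes pH 7.0, 0.01% Triton X-100, 30 min, room temperature.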
IMPase inh: IMPase inhibition in cells; CHO-M1 cells, IP1 accumulation, HTRF TR-FRET ratio; inhibition (IP1 accumulation), % at 46.1 µM; 120,000 tested, under 10 active; AID 901; P97697; active = well fitted curve in the direction sought with a large enough effect in the signal ratio, not every such curve was filed as active; inconclusive = small, poorly fitted or top-dose-only effect, or a change in a side signal; inactive = no such curve, though single readings can be large or run the other way; the % refers to the signal ratio;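 also: cells stimulated with carbachol in lithium chloride buffer; plate controls were DMSO basal wells for no effect and reference inhibitor wells for full effect; higher means more IMPase inhibition seen as more IP1 and lower FRET ratio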
Target sequence (P97697 whole entry, looked up): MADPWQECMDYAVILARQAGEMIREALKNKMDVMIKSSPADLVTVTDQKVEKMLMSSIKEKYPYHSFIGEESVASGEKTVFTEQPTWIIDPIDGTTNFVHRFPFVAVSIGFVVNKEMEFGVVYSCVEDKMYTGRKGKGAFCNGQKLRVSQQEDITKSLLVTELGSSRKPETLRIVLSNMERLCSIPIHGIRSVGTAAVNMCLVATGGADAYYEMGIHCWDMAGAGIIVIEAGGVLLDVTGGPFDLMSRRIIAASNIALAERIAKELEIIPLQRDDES
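CHO-M1, 2000 cells/well, cultured 16–30 h; cpd up to 46 uM; carbachol (50 uM solution, stimulation buffer w/ 50 mM LiCl, pH 7.4), 30 min 37C; IP-One TR-FRET, 10 min RT; Ex 320/Em 665, 620; Hill-fit AC50.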
ALDH1A1 inh: ALDH1A1 (human) enzyme inhibition. P00352. Purified ALDH1A1, NADH fluorescence, propionaldehyde substrate. Potency, µM (series often up to 75.3 µM), without a hit: at the highest dose activity, negative = inhibition, hits mostly inhibitors. 220,000 compounds, 7.3% hits; active = well fitted inhibition curve with a large enough effect, not every such curve was filed as active; inconclusive = small, poorly fitted or top-dose-only effect, or another doubt; inactive = no such curve, though single readings can be large or run the other way;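 also: potency is read from the fitted curve at half-maximal effect; plate controls were no enzyme wells and a reference inhibitor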
Target sequence (P00352 whole entry, looked up): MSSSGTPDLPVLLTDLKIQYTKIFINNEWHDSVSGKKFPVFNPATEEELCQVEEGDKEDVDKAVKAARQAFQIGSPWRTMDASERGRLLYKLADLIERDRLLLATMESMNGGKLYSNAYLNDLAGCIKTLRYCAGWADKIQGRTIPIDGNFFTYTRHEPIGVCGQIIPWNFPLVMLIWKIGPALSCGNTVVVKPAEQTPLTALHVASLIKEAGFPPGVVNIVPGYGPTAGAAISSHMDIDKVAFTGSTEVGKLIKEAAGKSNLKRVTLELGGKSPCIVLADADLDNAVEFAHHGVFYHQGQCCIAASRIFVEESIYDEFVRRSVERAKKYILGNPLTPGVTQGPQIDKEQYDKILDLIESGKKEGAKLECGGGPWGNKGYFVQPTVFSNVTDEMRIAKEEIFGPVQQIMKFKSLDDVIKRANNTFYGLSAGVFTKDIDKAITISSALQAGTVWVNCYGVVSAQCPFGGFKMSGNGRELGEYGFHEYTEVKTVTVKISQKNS
IMPase Li cell: IMPase inhibition in cells with lithium potentiation; 210,000 compounds, 0.35% hits; CHO-M1 cells, IP1 TR-FRET (IP-One), carbachol + lithium; Potency, µM (titrated, usually from 59.4 µM), inactives show at the top dose activity, negative = IMPase inhibition, usual class: inhibitors; AID 1457;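 also: IP1 builds up when IMPase is blocked and the TR-FRET signal falls; potency is read from the fitted curve at half-maximal effect; plate controls were basal vehicle for no effect and high inhibitor control for full effect; nearly all actives have a fitted effect of over 50% in size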
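Steps: plate 2000 CHO-M1 cells per well and culture 16–30 h; add compound and lithium; incubate 30 min, 37C; add d2-IP1 tracer and Eu cryptate anti-IP1 antibody in lysis buffer; read after 10 min at room temperature.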
HPGD inh: blocks human HPGD enzyme activity; P15428; purified HPGD, NADH fluorescence kinetic, PGE2 substrate; Potency, µM, for the others: at the top dose activity change, negative = inhibition, usual class: inhibitors; 150,000 compounds, 4.3% hits; active = well fitted inhibition curve with a large enough effect, not every such curve was filed as active; inconclusive = small, poorly fitted or top-dose-only effect, or another doubt; inactive = no such curve, though single readings can be large or run the other way; also: potency is read from the fitted curve at half-maximal effect
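NADH formation kinetics: reaction with 30 uM PGE2 and 1 mM NAD+ (final), 20 nM enzyme, Tris-HCl pH 8 with Tween 20, after 15 min compound preincubation at room temperature. Fluorescence change, last versus first of five reads.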
Active calls of the source: *; ? = inconclusive; nt = no result shown; [ ] = another dose, or the depositor's remark. Unless noted, calls follow the shape of the dose curve; as a rule, active = well fitted curve in the direction sought with a large enough effect; inconclusive = small, poorly fitted or top-dose-only effect, or another doubt; inactive = no such curve, though single readings can be large; an effect the other way counts as inactive or inconclusive. Unless noted, % is scaled to controls: 0 for no effect and ±100 for the full control effect.

SMILES	NPSR antagonist	ALOX12 inhib	IMPase inh	ALDH1A1 inh	IMPase Li cell	HPGD inh
CCOc1ccc(Br)cc1S(=O)(=O)Nc1nc(CN2CCOCC2)nc2sc(C)c(C)c12	-21%[46.1 µM]	-9%	-11	13µM*	2%[38.3 µM]	-5%
CNc1ccc(Br)cc(C(=O)/C=C/c2cccc(OC)c2)c1=O	9%[46.1 µM]	-22%	10	14µM*	13%	7.9µM*
CC(=NC1CCCC1)c1c(C)[nH]n(-c2nc3ccccc3s2)c1=O	-9%[46.1 µM]	2%	5	14µM*	3%[38.3 µM]	-16%
O=C1/C(=C/c2ccc([N+](=O)[O-])cc2)C=C(c2ccccc2)N1c1ccc(O)cc1	13µM*	1%	0	?	22%[38.3 µM]	-14%
O=C(CCc1nc(-c2ccccc2)no1)NCC1CCCO1 (stereo not drawn)	-24%[46.1 µM]	-6%	-4	?	1%[38.3 µM]	25µM*
COc1ccccc1C(=O)N=c1sc2c(C)ccc(OC)c2n1C	-40%	nt	nt	nt	nt	nt
Nc1nc(SCC(=O)N2N=C3/C(=C/c4ccco4)CCCC3C2c2ccco2)n[nH]1 (stereo not drawn)	-16%[46.1 µM]	-5%	-3	?	25%[38.3 µM]	-4%
O=C(NC12CC3CC(CC(C3)C1)C2)c1ccc(-c2ccc(Cl)cc2)o1	-53%	2%	nt	?	9%	?
Cc1nc(SCC(=O)Nc2c(C)n(C)n(-c3ccccc3)c2=O)n[nH]1	-5%	-2%	5	14µM*	4%	-15%
N#Cc1c(NC(=O)C2CC(c3ccccc3O)=NO2)sc2c1CCC2 (stereo not drawn)	-3%	-3%	-7	11µM*	2%	25µM*
COC(=O)CCC(C)C1CCC2C3C(C[C@H](O)C12C)C1(C)CC[C@@H](O)CC1C[C@H]3O (stereo partly drawn)	nt	4%	-5	13%	8%	-5%
CCOC(=O)c1c(C)n(-c2ccc(C)cc2)c2ccc(O)c(CN(C)C)c12	-53%	nt	nt	9%	-1%	nt
CCCC(c1nnnn1Cc1ccc(F)cc1)N1CCN(CC)CC1 (stereo not drawn)	3%	nt	nt	22µM*	-2%	nt
CCCn1c(C)nc2c(NCCO)nc(C)nc21	nt	-5%	nt	1%	-9%	-4%
CCC(Cc1ccccc1)NC(=O)C1CCC(CNc2c(N3CCCC3)c(=O)c2=O)CC1 (stereo not drawn)	-7%[46.1 µM]	-3%	2	-11%	-2%[38.3 µM]	-8%
CCCNS(=O)(=O)c1ccc(OCC(=O)NCCC2=CCCCC2)cc1	-17%[46.1 µM]	1%	3	11µM*	17%[38.3 µM]	1%
CSc1ccc(NC(N)=S)cc1	17%	nt	nt	0%	6%	nt
COC(=O)c1cc(NC(=O)c2c(Cl)nc3sccn23)cc(C(=O)OC)c1	3%[7.67 µM]	-2%	2	-5%	11µM*	?
CCOc1ccc(Br)cc1S(=O)(=O)NCCN(C)C	-12%[46.1 µM]	-3%	2	15%	-7%[38.3 µM]	-5%
O=C(c1cc2c(s1)CCCCC2)N1CCN(c2ncccn2)CC1	-22%[46.1 µM]	0%	7	14µM*	18%[38.3 µM]	-12%
CCOC(=O)N1CCN(CC(=O)Nc2sccc2C#N)CC1	0%	nt	nt	3%	10%	nt
CCN1C(=O)c2cccc3c(S(=O)(=O)Nc4ccccn4)ccc1c23	-12%[46.1 µM]	-3%	-4	7.9µM*	6%[38.3 µM]	-5%
O=C(c1cc(Cl)cc(Cl)c1)N1CCN(c2cc(C(F)(F)F)nc3ccccc23)CC1	-14%	nt	nt	nt	nt	nt
Cc1ccccc1-c1nn2c(-c3ccccc3)nnc2s1	2%[7.67 µM]	-10%	11	?	7%[38.3 µM]	28µM*
Cc1cc(C)c2c(c1)[C@@H]1C=CC[C@@H]1[C@H](c1ccc(S(=O)(=O)N3CCOCC3)cc1)N2	-27%	0%	nt	25µM*	7%	25µM*
SMILES	NPSR antagonist	ALOX12 inhib	IMPase inh	ALDH1A1 inh	IMPase Li cell	HPGD inh
COc1cc(/C=C(/C#N)c2nc3ccccc3c(=O)[nH]2)ccc1O	-20%	0%	nt	-1%	6%	14µM*
Cc1ccc(-c2nc(-c3ccccc3)no2)c(Cl)c1	?	1%	-1	8%	17%[38.3 µM]	40µM*
CC(C)Cn1nnnc1S(=O)(=O)Cc1cccc(C#N)c1	nt	nt	nt	3.5µM*	10%	-29%
O=C(O)c1sc2cc(C(F)(F)F)cnc2c1-c1ccccc1	-8%[46.1 µM]	-2%	-5	3%	-5%[38.3 µM]	-16%
Cn1cc(CN2CCN(Cc3ccc4c(c3)OCO4)CC2)c(-c2ccccc2F)n1	-7%	nt	nt	-5%	14%	nt
Cc1cc(C(=O)Nc2ccc(S(=O)(=O)N3CCOCC3)cc2)c(C)o1	10%	nt	nt	nt	nt	nt
CCc1nc(OCc2ccco2)c2sc3nc4c(cc3c2n1)COC(C)(C)C4	?	-18%	-2	?	18%[38.3 µM]	-24%
CN(C)CCN(C(=O)c1ccc(N2C(=O)CCC2=O)cc1)c1nc2cc3c(cc2s1)OCO3	-4%	nt	nt	20µM*	-5%	nt
Oc1ccc(Br)cc1-c1cc(-c2ccccc2)n[nH]1	-60%	-13%	9	4%	18%	25µM*
Fc1c(F)c(F)c(N/N=C/c2c[nH]c3ccccc23)c(F)c1F	-16%[46.1 µM]	-2%	-3	32µM*	9%	-4%
CC1(C)CC(NC(=O)C2CCCCC2C(=O)O)CC(C)(C)N1 (stereo not drawn)	-7%[46.1 µM]	-2%	2	6%	-4%[38.3 µM]	-3%
O=c1sc2ccccc2n1Cc1ccccc1	-26%	nt	nt	-1%	9%	nt
O=C(O)CSC1CC(=O)N(c2cccc(Cl)c2)C1=O (stereo not drawn)	-10%[46.1 µM]	0%	0	10µM*	-9%[38.3 µM]	-3%
COC(=O)/C(=C\c1ccc(O)cc1)c1nc2ccccc2[nH]1	0%	nt	nt	12µM*	10%	nt
CC(C)c1ccc(C2NC(=O)NC3=C2CCc2ccccc23)cc1 (stereo not drawn)	-32%[46.1 µM]	-2%	7	?	39%[38.3 µM]	?
COc1ccc(CCN2CN(S(=O)(=O)c3ccccc3)c3nc4ccccc4nc32)cc1OC	-9%	0%	7	-1%	12%	-12%
CC(C)(C)NC(=S)NNC(=O)c1ccccc1Cl	24%	-4%	-4	?	2%	-13%
CCN(CC)CCNC(C(=O)Nc1cccc(C(C)=O)c1)c1ccccc1 (stereo not drawn)	-16%	nt	nt	14µM*	25%	nt
COCCCn1c(SCC(=O)Nc2cccc(C(=O)OC)c2)nnc1-c1ccncc1	-1%[46.1 µM]	1%	4	12%	nt	nt
Cc1oc(-c2cccc(C(F)(F)F)c2)nc1CN1CCN(c2ccccn2)CC1	4%	nt	nt	9%	12%	nt
CCCCc1nnc(NC(=O)C2CC(=O)N(c3ccc4c(c3)OCCO4)C2)s1 (stereo not drawn)	-12%[46.1 µM]	-3%	7	-5%	-5%	-17%
CC(=O)C(Cc1ccc(Cl)nc1)Cc1ccc(Cl)nc1	-17%	nt	nt	13%	1%	nt
